Experimental findings from PubChem BioAssay (Tox21) are described below.

Experiment [1] is described as follows: qHTS assay to identify small molecule antagonists of the sonic hedgehog signaling (Shh) pathway (AID 1259369). Further: nearly all actives have a fitted effect of over 45% in size. Further: potency means the concentration at half of the fitted maximal effect. The procedure, abridged:
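Gli1 transcriptional reporter (firefly Luc) in NIH/3T3 background, conditioned-medium activated. 24hr exposure, luminescence endpoint.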

Experiment [2] is described as follows: qHTS assay to identify small molecule agonists of the androgen receptor (AR) signaling pathway in the presence of an antagonist - cell viability counter screen (AID 1259379; active means well fitted curve in the direction sought with a large enough effect in the repeat runs; an effect the other way counts as inactive or inconclusive;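 further: MDA-kb2 human breast cancer cells carrying an MMTV luciferase reporter; series mostly up to about 92 µM; nearly all actives have a fitted effect of over 25% in size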). The procedure, abridged: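 Counter screen for cell viability run in parallel with the AR agonist-mode luciferase assay. MDA-kb2 cells were co-treated with nilutamide (3.0uM final) and compounds, then incubated 16 hr at 37C, and CellTiter-Fluor fluorescence was measured.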

A short description of experiment [3]: qHTS assay to identify small molecule agonists of the estrogen receptor beta (ER-beta) signaling pathway - cell viability counter screen (AID 1259380; active means well fitted curve in the direction sought with a large enough effect in the repeat runs; an effect the other way counts as inactive or inconclusive; further: nearly all actives have a fitted effect of over 30% in size). An outline of the steps: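 In this qHTS counter screen, HEK293T cells carrying an ER-beta/UAS beta-lactamase reporter, grown in 2% charcoal-stripped FBS, received compound for 16 hr; ATP-based CellTiter-Glo luminescence was then read after 30 min at room temperature.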

Experiment [4] concerns the target Androgen receptor (Homo sapiens) (UniProt P10275). Kind of experiment: qHTS assay to identify small molecule agonists of the androgen receptor (AR) signaling pathway in the presence of an antagonist (AID 1259381). Further: nearly all actives have a fitted effect of over 15% in size. Further: potency means the concentration at half of the fitted maximal effect. The procedure, abridged: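 AR antagonist background: nilutamide 3.0uM final. Cell line: MDA-kb2, MMTV-driven luciferase, responsive to both AR and GR. Exposure 16hr, 37C, no CO2; ONE-Glo luminescence.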

Experiment [5] is described as follows: qHTS assay to identify small molecule antagonists of the estrogen receptor beta (ER-beta) signaling pathway - cell viability counter screen (AID 1259382; active means well fitted curve in the direction sought with a large enough effect in the repeat runs; an effect the other way counts as inactive or inconclusive; further: series mostly up to about 92 µM; nearly all actives have a fitted effect of over 55% in size). The procedure, abridged: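 HEK293T ER-beta-UAS-bla, 2% charcoal-stripped FBS; compounds + 1nM E2 16 hr 37C; CellTiter-Glo luminescence, 30 min RT.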
The target in experiment [6] is Thyrotropin receptor (Homo sapiens) (UniProt P16473). Kind of experiment: qHTS assay to identify small molecule antagonists of the thyroid stimulating hormone receptor (TSHR) signaling pathway (AID 1259385). Further: nearly all actives have a fitted effect of over 20% in size. An outline of the steps:
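TSHR-HEK293 cells were plated and held 18 h at 37C/5% CO2, then given compound plus Ro20-1724 and stimulated with TSH at 1.5 ng/mL final. After 30 min at room temperature, cAMP was detected with cAMP-d2/anti-cAMP-cryptate (1 h) by fluorescence.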

Experiment [7] has as its target Estrogen receptor beta (Homo sapiens) (UniProt Q92731). Kind of experiment: qHTS assay to identify small molecule antagonists of the estrogen receptor beta (ER-beta) signaling pathway (AID 1259378; active means well fitted inhibition curve with a large enough effect in the signal ratio in the repeat runs, not every such curve was filed as active; the % refers to the signal ratio). The procedure, abridged: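 ER-beta-UAS-bla HEK293T (GripTite) cells in 2% charcoal-stripped FBS medium were preincubated 6 hr at 37C, dosed with compound, then stimulated with 1 nM E2 (final) for 16 hr; beta-lactamase reporter read by B/G FRET fluorescence after 2 hr substrate loading.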

Experiment [8] addresses Estrogen receptor (Homo sapiens) (UniProt P03372). In words: qHTS assay to identify small molecule agonists of the estrogen receptor alpha (ER-alpha) signaling pathway in the presence of an antagonist (AID 1259383). Further: nearly all actives have a fitted effect of over 15% in size. Further: potency means the concentration at half of the fitted maximal effect. On activation: top concentration of the series differs between compounds. The procedure, abridged: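 ER-alpha agonism measured under antagonist challenge: 10.0nM ICI-182,780 (final) plus compound, 15 concentrations, 22hr, VM7Luc4E2 ERE-luciferase cells. Read by luminescence.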

A short description of experiment [9]: qHTS assay to identify small molecule agonists or antagonists of the thyroid stimulating hormone receptor (TSHR) signaling pathway - wild type cell line counter screen (AID 1259384). An outline of the steps: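 Wild-type HEK293 cells were plated 18 h at 37 C/5% CO2, pin-dosed with compound plus Ro20-1724 medium, held 30 min at room temperature, then given cAMP-d2 and anti-cAMP-cryptate; fluorescence was read after 1 h. Fifteen concentrations, triplicate.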

Experiment [10] addresses Estrogen receptor beta (Homo sapiens) (UniProt Q92731). Kind of experiment: qHTS assay to identify small molecule agonists of the estrogen receptor beta (ER-beta) signaling pathway (AID 1259377; active means well fitted activation curve with a large enough effect in the signal ratio in the repeat runs, not every such curve was filed as active; the % refers to the signal ratio). The procedure, abridged: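 Measured by fluorescence intensity from a B/G FRET beta-lactamase substrate (2 h, room temperature) in ER-beta-UAS-bla HEK293T cells treated with DMSO-dissolved compounds for 16 hr at 37C and 5% CO2.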

Records with an inconclusive call do not appear. Active and inactive are the calls of the source. Unless noted, the call rests on the fitted dose curve.

Chain of Estrogen receptor (Homo sapiens) (P03372 whole entry, looked up): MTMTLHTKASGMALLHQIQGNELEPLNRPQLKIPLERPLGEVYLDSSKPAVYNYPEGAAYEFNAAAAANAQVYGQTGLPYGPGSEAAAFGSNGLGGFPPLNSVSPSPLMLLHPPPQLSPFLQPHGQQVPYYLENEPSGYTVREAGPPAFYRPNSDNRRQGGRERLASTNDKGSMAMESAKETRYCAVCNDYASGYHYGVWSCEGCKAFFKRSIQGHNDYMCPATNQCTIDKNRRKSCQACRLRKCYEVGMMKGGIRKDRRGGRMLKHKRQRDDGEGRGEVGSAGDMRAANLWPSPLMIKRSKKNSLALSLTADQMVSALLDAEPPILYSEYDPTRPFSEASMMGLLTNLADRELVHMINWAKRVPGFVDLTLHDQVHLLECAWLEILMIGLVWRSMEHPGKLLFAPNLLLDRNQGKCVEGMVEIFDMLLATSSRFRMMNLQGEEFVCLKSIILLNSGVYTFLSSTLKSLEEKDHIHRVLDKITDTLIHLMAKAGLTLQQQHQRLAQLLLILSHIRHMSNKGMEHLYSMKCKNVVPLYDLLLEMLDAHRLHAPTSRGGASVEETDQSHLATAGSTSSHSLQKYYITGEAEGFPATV
Chain of Thyrotropin receptor (Homo sapiens) (P16473 whole entry, looked up): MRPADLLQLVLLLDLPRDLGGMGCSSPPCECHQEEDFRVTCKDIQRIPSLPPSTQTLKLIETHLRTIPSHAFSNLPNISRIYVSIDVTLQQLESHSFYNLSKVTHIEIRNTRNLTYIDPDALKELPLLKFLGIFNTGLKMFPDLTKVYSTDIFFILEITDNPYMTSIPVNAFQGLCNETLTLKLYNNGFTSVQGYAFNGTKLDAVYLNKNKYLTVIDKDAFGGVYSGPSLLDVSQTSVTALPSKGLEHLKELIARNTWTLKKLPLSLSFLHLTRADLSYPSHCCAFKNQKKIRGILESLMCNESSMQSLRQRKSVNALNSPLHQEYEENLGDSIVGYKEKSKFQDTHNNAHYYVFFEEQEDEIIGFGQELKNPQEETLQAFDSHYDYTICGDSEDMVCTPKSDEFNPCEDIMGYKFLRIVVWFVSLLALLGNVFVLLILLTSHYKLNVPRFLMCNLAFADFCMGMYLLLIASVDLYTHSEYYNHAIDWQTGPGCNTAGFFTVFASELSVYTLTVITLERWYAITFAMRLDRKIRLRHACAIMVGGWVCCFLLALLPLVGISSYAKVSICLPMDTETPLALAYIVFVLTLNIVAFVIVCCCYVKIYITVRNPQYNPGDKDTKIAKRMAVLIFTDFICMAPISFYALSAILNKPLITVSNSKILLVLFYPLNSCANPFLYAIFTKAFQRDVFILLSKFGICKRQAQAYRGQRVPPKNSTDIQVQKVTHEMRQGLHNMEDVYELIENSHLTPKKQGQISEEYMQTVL
Chain of Androgen receptor (Homo sapiens) (P10275 whole entry, looked up): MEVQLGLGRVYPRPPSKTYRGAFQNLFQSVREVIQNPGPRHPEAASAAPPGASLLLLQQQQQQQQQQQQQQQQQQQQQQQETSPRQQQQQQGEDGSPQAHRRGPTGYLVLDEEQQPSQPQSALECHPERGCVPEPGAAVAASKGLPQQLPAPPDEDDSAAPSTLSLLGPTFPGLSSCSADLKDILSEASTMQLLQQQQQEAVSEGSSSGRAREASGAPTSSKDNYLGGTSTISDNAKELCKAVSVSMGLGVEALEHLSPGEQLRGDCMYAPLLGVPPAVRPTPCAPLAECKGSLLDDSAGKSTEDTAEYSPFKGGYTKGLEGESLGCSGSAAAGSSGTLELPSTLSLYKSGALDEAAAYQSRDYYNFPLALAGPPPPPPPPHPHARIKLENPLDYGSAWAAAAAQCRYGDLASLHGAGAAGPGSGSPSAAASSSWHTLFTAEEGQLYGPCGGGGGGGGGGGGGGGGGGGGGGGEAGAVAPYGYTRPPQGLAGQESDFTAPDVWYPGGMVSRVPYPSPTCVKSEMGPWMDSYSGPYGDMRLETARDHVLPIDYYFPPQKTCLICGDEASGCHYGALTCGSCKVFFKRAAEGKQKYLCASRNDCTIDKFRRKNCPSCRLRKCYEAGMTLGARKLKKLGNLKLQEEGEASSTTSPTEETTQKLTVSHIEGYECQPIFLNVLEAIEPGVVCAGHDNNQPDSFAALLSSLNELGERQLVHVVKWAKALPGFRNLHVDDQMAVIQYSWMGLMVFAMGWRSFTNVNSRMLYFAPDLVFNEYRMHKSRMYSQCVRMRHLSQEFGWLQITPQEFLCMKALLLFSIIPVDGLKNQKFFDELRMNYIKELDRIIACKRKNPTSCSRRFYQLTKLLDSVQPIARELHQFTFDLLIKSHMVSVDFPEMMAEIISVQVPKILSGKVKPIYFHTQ
Chain of Estrogen receptor beta (Homo sapiens) (Q92731 whole entry, looked up): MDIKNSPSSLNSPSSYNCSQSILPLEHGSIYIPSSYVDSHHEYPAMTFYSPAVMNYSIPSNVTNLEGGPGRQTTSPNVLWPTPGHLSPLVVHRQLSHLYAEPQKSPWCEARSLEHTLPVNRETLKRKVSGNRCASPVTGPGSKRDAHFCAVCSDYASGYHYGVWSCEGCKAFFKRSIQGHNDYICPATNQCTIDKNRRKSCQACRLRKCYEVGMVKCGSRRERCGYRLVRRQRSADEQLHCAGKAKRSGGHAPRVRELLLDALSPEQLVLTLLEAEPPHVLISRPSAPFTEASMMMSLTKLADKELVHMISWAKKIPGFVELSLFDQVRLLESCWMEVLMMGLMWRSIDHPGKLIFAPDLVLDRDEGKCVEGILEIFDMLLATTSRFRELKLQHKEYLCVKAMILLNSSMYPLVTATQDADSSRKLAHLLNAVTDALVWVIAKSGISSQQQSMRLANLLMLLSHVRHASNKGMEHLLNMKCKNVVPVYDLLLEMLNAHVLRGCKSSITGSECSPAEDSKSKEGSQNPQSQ

As for `CC1(C)COP(Oc2ccccc2)OC1`, the Potency result in experiment [1], in experiment [2], in experiment [3], in experiment [4], in [5] and in experiment [6] was “inactive” in each case.

With `Oc1c(Cl)cccc1Cl`, the Potency result in experiment [1], in experiment [7], in experiment [2], in experiment [3], in experiment [5] and in [8] was “inactive” in each case. Moreover, the Potency entry in experiment [9] and in experiment [6] was “inactive” throughout.

With `COP(N)(=S)Oc1ccccc1C(=O)OC(C)C` (stereo unspecified), the Potency result in experiment [1], in experiment [2], in [3], in [4], in experiment [5] and in [8] was “inactive” in each case. The Potency result in [6] was “inactive”.

As for `C[N+](=O)[O-]`, the Potency entry in [1], in [2], in experiment [3], in experiment [5] and in [8] was “inactive” in each case.

For `O=C(NCO)NCO`, the Potency result in experiment [1], in experiment [2], in experiment [3], in experiment [5], in [8] and in [9] was “inactive” each time. Further, in experiment [6], the Potency entry was “inactive”.

Turning to `C#C[C@]1(O)C=C[C@H]2[C@@H]3CCC4=CC(=O)CC[C@@H]4[C@H]3CC[C@@]21CC`, the Potency in experiment [1] is 15 µM (active); in experiment [4] it was 133 nM (active); in experiment [8], 3.35 µM (active). In [10], the outcome was inactive. The Potency entry in [2], in experiment [5], in experiment [9] and in experiment [6] was “inactive” in each case.

Consider `CCOP(=O)(OCC)OP(=O)(OCC)OCC`, for which the Potency entry in [1], in experiment [7], in experiment [2], in experiment [3], in experiment [4] and in experiment [5] was “inactive” each time. The Potency result in [9] and in experiment [6] was “inactive” each time.

On to `C[N+](C)=CCl`, for which the Potency entry in experiment [1], in experiment [2], in experiment [3], in experiment [5], in experiment [8] and in experiment [9] was “inactive” throughout. In addition, the Potency result in [6] is “inactive”. For the same compound, the call in experiment [10] was inactive.

Consider `CC(C)NCC(O)c1ccc(N)c(C#N)c1` (stereo unspecified), for which the Potency entry in [1], in [2], in experiment [3], in experiment [5], in experiment [8] and in [6] was “inactive” each time. For the same compound, the compound was classed as inactive in experiment [10].

`[O]=[Cd]`: the Potency entry in experiment [1], in experiment [2], in experiment [3], in [5], in experiment [8] and in experiment [9] was “inactive” throughout.

On to `O=NN1CCN(N=O)CC1`, for which the Potency result in [1], in [7], in experiment [2], in [3], in experiment [5] and in experiment [8] was “inactive” throughout. The Potency entry in [9] and in experiment [6] was “inactive” each time.

As to `[Cl][Sn]([Cl])([Cl])[Cl]`, the Potency entry in [1], in [2], in experiment [3], in [5] and in experiment [8] was “inactive” throughout.

`COCC(=O)N(c1c(C)cccc1C)N1CCOC1=O`: the Potency entry in experiment [1], in experiment [2], in experiment [3] and in [5] was “inactive” each time.

Turning to `CCC#N`, the Potency result in experiment [1], in experiment [7], in [2], in experiment [3], in experiment [5] and in [6] was “inactive” each time.

As for `CC1=NNC(=O)N(/N=C/c2cccnc2)C1`, the Potency entry in experiment [1], in experiment [7], in experiment [2], in experiment [3], in [5] and in experiment [9] was “inactive” throughout. For the same compound, in experiment [6], the Potency result is “inactive”.

As for `CCCSP(=S)(OCC)Oc1ccc(Cl)cc1Cl` (stereo unspecified), the Potency entry in [1], in experiment [2], in [3], in [5] and in experiment [8] was “inactive” each time.

On to `CCOP(=S)(OCC)SCSP(=S)(OCC)OCC`, for which the Potency entry in [1], in experiment [2], in [5], in experiment [8] and in [9] was “inactive” each time. Further, the compound was classed as inactive in [10].

`CC(C)(C)OC(=O)c1ncn2c1[C@@H]1CCCN1C(=O)c1c(Br)cccc1-2`: the Potency result in experiment [1], in [7], in experiment [5] and in experiment [9] was “inactive” throughout. In addition, the compound was called inactive in experiment [10].

Consider `Cc1cccc(C#N)c1`, for which the Potency entry in experiment [1], in [7], in experiment [2], in experiment [3], in experiment [5] and in experiment [8] was “inactive” throughout. Besides, the Potency entry in experiment [9] and in experiment [6] was “inactive” each time.

As for `Cc1ccccc1CO[C@@H]1C[C@@]2(C(C)C)CC[C@]1(C)O2`, the Potency entry in [1], in experiment [2], in experiment [3], in experiment [4], in experiment [5] and in experiment [9] was “inactive” throughout.

As for `NC(=O)c1cc([N+](=O)[O-])cc([N+](=O)[O-])c1`, the Potency result in experiment [1], in [7], in experiment [2], in [3], in experiment [5] and in experiment [8] was “inactive” throughout. For the same compound, the Potency entry in experiment [6] is “inactive”.

Turning to `Cc1cc(C)c(C(=O)P(=O)(C(=O)c2c(C)cc(C)cc2C)c2ccccc2)c(C)c1`, the Potency entry in experiment [1], in experiment [2], in experiment [3], in experiment [5], in experiment [8] and in experiment [6] was “inactive” each time. Also, in [10], the result was inactive.

With `CCCCOP(=O)(O)OCCCC`, the Potency entry in [1], in [7], in experiment [2], in experiment [3], in [4] and in experiment [5] was “inactive” in each case. In addition, the Potency result in experiment [8] and in experiment [9] was “inactive” each time.

For `CSc1ccc(C(=O)C(C)(C)N2CCOCC2)cc1`, the Potency result in experiment [1], in experiment [2], in experiment [3], in experiment [5] and in experiment [8] was “inactive” in each case. Moreover, the compound was classed as inactive in experiment [10].

With `CC(C)CC#N`, the Potency entry in experiment [1], in [2], in [3], in experiment [4], in experiment [5] and in experiment [8] was “inactive” throughout. Also, the Potency entry in experiment [6] was “inactive”. The compound was called inactive in experiment [10].
